Assay [1] is described as follows: ATG_PBREM_CIS: Attagene CIS-FACTORIAL HepG2 Assay for human Phenobarbital-responsive Enhancer Module (PBREM) (AID 2282955). Particulars: HepG2 PBREM cis-reporter, Attagene multiplexed transcription; actives raise or lower the signal. Put shortly: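 HepG2, transient MRTU transfection, 24 h dosing; RNA → oligo(dT) RT → PCR → 6-FAM extension → HpaI → CE. Bidirectional fit vs DMSO.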

Assay [2] in a line: ATG_PXRE_CIS: Attagene CIS-FACTORIAL HepG2 Assay for human Pregnane X Receptor Element (PXRE) (AID 2282957). Particulars: HepG2 Attagene CIS-FACTORIAL PXRE reporter, mRNA; actives raise or lower the signal. Put shortly:
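Cells: HepG2, transiently transfected reporter units under cis promoter control. Exposure: 24 h. Detection: reporter mRNA via RT-PCR/CE fluorescence; bidirectional fitting, DMSO-referenced.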

The nature of assay [3]: ATG_PPRE_CIS: Attagene CIS-FACTORIAL HepG2 Assay for human Peroxisome Proliferator-activated Response Element (PPRE) (AID 2282958). Particulars: HepG2 PPRE cis-element reporter, Attagene transcription factor profiling; actives raise or lower the signal. A digest of the protocol:
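Transcript-level reporter induction in transfected HepG2 cells after 24 h chemical exposure, quantified by fluorescence from RT-PCR products separated by capillary electrophoresis.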

Assay [4] in a line: ATG_RORE_CIS: Attagene CIS-FACTORIAL HepG2 Assay for human RAR-related Orphan Receptor Element (RORE) (AID 2282959). The following applies: HepG2 Attagene cis-factorial RORE reporter, mRNA; actives raise or lower the signal. A digest of the protocol:
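Multiplexed reporter assay measuring mRNA induction from a cis promoter element in transiently transfected HepG2 cells after 24 h treatment. Detection via RT-PCR and capillary electrophoresis fluorescence; DMSO serves as baseline.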

Assay [5] deals with Transcription factor Sp1 (Homo sapiens) (UniProt P08047). Description: ATG_Sp1_CIS: Attagene CIS-FACTORIAL HepG2 Assay for human Specificity Protein 1 (Sp1) (AID 2282961). The following applies: HepG2 Sp1 cis-reporter transcription, actives raise or lower the signal. A digest of the protocol:
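Measures mRNA induction of an Sp1-linked reporter in HepG2 cells 24 h post-dosing. Multiplexed reporters read by RT-PCR and capillary electrophoresis; DMSO serves as negative control and baseline.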

Assay [6] is described as follows: ATG_SREBP_CIS: Attagene CIS-FACTORIAL HepG2 Assay for human Sterol Regulatory Element Binding (SREBP) (AID 2282962). The following applies: HepG2 Attagene cis-factorial SREBP reporter, mRNA; actives raise or lower the signal. A digest of the protocol: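 Twenty-four hours after chemical dosing of transfected HepG2 cultures, reporter RNA was converted to cDNA, amplified, end-labelled with 6-FAM and resolved by capillary electrophoresis. Responses were fitted relative to DMSO.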

Assay [7] deals with Signal transducer and activator of transcription 3 (Homo sapiens) (UniProt P40763). Description: ATG_STAT3_CIS: Attagene CIS-FACTORIAL HepG2 Assay for human Signal Transducer and Activator of Transcription 3 (STAT3) (AID 2282963). Particulars: HepG2, Attagene cis-factorial STAT3 reporter transcription; actives raise or lower the signal. A digest of the protocol: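 Values derive from bidirectional fits relative to DMSO of reporter mRNA levels, measured by RT-PCR with capillary electrophoresis, in HepG2 cells carrying transiently transfected cis-regulated reporter units and exposed 24 h.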
Signal transducer and activator of transcription 3 (Homo sapiens), sequence (P40763 whole entry, looked up): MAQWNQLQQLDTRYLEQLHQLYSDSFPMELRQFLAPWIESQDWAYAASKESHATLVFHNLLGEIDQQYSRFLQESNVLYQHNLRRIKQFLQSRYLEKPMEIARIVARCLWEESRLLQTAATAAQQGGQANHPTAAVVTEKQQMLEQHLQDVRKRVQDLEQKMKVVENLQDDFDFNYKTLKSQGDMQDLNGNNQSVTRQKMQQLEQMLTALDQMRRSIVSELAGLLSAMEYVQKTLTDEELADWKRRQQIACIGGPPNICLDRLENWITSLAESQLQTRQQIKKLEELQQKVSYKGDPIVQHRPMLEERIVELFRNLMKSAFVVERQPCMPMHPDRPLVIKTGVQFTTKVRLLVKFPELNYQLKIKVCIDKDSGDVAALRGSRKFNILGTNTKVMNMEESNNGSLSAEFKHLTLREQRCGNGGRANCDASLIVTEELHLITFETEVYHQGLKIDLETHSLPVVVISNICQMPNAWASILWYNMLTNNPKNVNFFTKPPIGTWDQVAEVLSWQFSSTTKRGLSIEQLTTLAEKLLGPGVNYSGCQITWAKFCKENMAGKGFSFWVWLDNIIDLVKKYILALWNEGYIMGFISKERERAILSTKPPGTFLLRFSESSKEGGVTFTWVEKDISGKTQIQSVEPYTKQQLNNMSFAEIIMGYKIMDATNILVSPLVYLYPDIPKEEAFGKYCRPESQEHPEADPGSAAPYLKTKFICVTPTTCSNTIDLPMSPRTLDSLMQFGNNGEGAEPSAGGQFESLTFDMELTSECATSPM

A short description of assay [8]: ATG_TA_CIS: Attagene CIS-FACTORIAL HepG2 Assay for human TA Basal Promoter (AID 2282964). The following applies: HepG2 Attagene CIS-factorial TA basal promoter reporter; actives raise or lower the signal. Put shortly: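 Background-control readout: TA basal promoter reporter mRNA, fitted in both directions relative to DMSO. Measured by RT-PCR and capillary electrophoresis 24 hours after treating HepG2 human liver cells transiently carrying multiplexed cis-regulated reporter constructs.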

A short description of assay [9]: ATG_TCF_b_cat_CIS: Attagene CIS-FACTORIAL HepG2 Assay for human T-Cell-Factor with beta-catenin (TCF/b-cat) (AID 2282965). Particulars: HepG2 TCF/beta-catenin cis-reporter transcription, actives raise or lower the signal. Put shortly: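 Cells of the HepG2 line carry transiently transfected reporter units whose promoters respond to endogenous factors. Twenty-four hours post-dosing, reporter mRNA induction is measured by fluorescent RT-PCR and capillary electrophoresis, with DMSO as baseline.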

Assay [10] can be described thus: ATG_TAL_CIS: Attagene CIS-FACTORIAL HepG2 Assay for human TAL Basal Promoter (AID 2282966).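 Further: background control endpoint measuring basal TAL promoter reporter mRNA not a specific factor.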 The following applies: HepG2 Attagene cis-factorial TAL promoter reporter; actives raise or lower the signal. Put shortly: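 RT-PCR plus capillary electrophoresis quantifies reporter mRNA induction in transiently transfected HepG2 cells after 24 h chemical treatment. DMSO serves as negative control and baseline for bidirectional fitting.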

Assay [11] in a line: ATG_TGFb_CIS: Attagene CIS-FACTORIAL HepG2 Assay for human Transforming Growth Factor (TGF) (AID 2282967). The following applies: HepG2 Attagene CIS TGFb reporter, mRNA transcription; actives raise or lower the signal. A digest of the protocol: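 Endogenous TGFB1-linked transcription factor activity read as reporter mRNA via RT-PCR and capillary electrophoresis, 24 h after dosing transiently transfected HepG2 cells. Gain or loss of signal fitted relative to DMSO.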

Assay [12] concerns the target X-box-binding protein 1 (Homo sapiens) (UniProt P17861). Description: ATG_Xbp1_CIS: Attagene CIS-FACTORIAL HepG2 Assay for human X-box Binding Protein 1 (XBP1) (AID 2282972). The following applies: HepG2 XBP1 cis-element reporter, Attagene multiplex; actives raise or lower the signal. Put shortly: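 After a 24-hour chemical exposure of HepG2 cells carrying cis-regulated reporters, reporter mRNA levels are assessed. Quantification uses RT-PCR, 6-FAM labelling and capillary electrophoresis. Gain- or loss-of-signal is fitted against DMSO.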

Assay [13] can be described thus: ATG_M_19_TRANS: Attagene TRANS-FACTORIAL HepG2 Assay for M19 Transcription Factor (Internal Marker) (AID 2282974; active means hit-call score of the fitted dose curve at least 0.9, where 1 is the maximum). Particulars: HepG2 Attagene TRANS-FACTORIAL M19 internal marker reporter. A digest of the protocol: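 After transfection of HepG2 with GAL4-UAS-driven reporter constructs, cells are dosed for 24 h. Total RNA is reverse-transcribed, reporter sequences PCR-amplified and labelled, then HpaI-digested and sized by capillary electrophoresis.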

Assay [14] in a line: ATG_GAL4_TRANS: Attagene TRANS-FACTORIAL HepG2 Assay for GAL4 (Internal Marker) (AID 2282976; active means hit-call score of the fitted dose curve at least 0.9, where 1 is the maximum). The following applies: HepG2 Attagene TRANS GAL4 internal marker reporter. Put shortly: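 In transfected human HepG2 liver cells dosed 24 h, GAL4 reporter mRNA serves as a baseline marker. Detection by RT-PCR with fluorescent capillary electrophoresis, activity fitted upward relative to DMSO.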

The nature of assay [15]: ATG_Sox_CIS: Attagene CIS-FACTORIAL HepG2 Assay for human SRY-box transcription factor (SOX) (AID 2282960). The following applies: HepG2 Attagene cis-factorial SOX reporter, mRNA; actives raise or lower the signal. A digest of the protocol:
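Cells were transfected with reporter constructs under cis-regulatory promoters, then exposed to chemicals for 24 h. Reporter transcripts were quantified by fluorescence after RT-PCR and capillary electrophoresis; activity was fitted in both directions against DMSO.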

Assay [16] can be described thus: ATG_VDRE_CIS: Attagene CIS-FACTORIAL HepG2 Assay for human Vitamin D Receptor Element (VDRE) (AID 2282968). The following applies: HepG2 VDRE cis-reporter transcription, actives raise or lower the signal. A digest of the protocol:
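Cell-based multiplexed reporter format in human liver HepG2 cells, 24 h post-dose. Fluorescence from capillary electrophoresis of reporter cDNA gives the signal, with DMSO as negative control and baseline.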

For assay [17], the target named is Nuclear receptor subfamily 1 group I member 3 (Homo sapiens) (UniProt Q14994). Briefly: ATG_CAR_TRANS: Attagene TRANS-FACTORIAL HepG2 Assay for human Constitutive Androstane Receptor (CAR) (AID 2282969; active means hit-call score of the fitted dose curve at least 0.9, where 1 is the maximum;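 further: activators raise reporter mRNA above DMSO so AC50 marks induction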). The following applies: HepG2 Attagene TRANS-FACTORIAL CAR reporter. A digest of the protocol:
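HepG2 cells transiently transfected with GAL4-UAS reporter units; TRANS format reads activity of exogenous chimeric NR-Gal4 protein. After 24 h dosing, reporter mRNA quantified by RT-PCR, 6-FAM labelling and capillary electrophoresis; gain of signal fitted against DMSO.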

In assay [18] the target is Estrogen receptor (Homo sapiens) (UniProt P03372). Description: ATG_ERa_TRANS: Attagene TRANS-FACTORIAL HepG2 Assay for human Estrogen Receptor alpha (ERa) (AID 2282970; active means hit-call score of the fitted dose curve at least 0.9, where 1 is the maximum). The following applies: HepG2 Attagene TRANS ERa GAL4 reporter, mRNA. A digest of the protocol:
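Cells: HepG2, transiently transfected. Construct: GAL4-UAS reporter units regulated by exogenous NR-Gal4 chimeras. Time: 24 h. Detection: reporter mRNA by RT-PCR, capillary electrophoresis, fluorescence. Baseline: DMSO, upward fitting.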

Records with an inconclusive call do not appear. Activity calls are given as the source filed them. How the source made its calls, unless noted: active means hit-call score of the fitted dose curve at least 0.9, where 1 is the maximum; inactive means score below 0.9.

Estrogen receptor (Homo sapiens), sequence (P03372 whole entry, looked up, the tested form may be a part): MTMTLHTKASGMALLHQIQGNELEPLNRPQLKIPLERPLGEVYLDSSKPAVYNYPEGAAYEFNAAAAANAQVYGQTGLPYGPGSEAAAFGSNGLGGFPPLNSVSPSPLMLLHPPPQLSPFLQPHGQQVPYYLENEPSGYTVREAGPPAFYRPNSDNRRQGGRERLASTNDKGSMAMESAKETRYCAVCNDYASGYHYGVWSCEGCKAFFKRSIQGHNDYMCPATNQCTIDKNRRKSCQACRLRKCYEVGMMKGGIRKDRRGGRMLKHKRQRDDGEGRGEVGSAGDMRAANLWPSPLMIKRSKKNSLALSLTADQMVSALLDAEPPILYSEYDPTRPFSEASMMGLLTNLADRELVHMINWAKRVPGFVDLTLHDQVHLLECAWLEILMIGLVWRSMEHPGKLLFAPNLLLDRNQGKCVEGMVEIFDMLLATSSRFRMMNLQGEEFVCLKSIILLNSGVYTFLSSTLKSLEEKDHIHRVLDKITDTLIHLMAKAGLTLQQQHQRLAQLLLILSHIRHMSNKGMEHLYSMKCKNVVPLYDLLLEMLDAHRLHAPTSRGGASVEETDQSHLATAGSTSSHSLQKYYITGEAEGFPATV
Transcription factor Sp1 (Homo sapiens), sequence (P08047 whole entry, looked up): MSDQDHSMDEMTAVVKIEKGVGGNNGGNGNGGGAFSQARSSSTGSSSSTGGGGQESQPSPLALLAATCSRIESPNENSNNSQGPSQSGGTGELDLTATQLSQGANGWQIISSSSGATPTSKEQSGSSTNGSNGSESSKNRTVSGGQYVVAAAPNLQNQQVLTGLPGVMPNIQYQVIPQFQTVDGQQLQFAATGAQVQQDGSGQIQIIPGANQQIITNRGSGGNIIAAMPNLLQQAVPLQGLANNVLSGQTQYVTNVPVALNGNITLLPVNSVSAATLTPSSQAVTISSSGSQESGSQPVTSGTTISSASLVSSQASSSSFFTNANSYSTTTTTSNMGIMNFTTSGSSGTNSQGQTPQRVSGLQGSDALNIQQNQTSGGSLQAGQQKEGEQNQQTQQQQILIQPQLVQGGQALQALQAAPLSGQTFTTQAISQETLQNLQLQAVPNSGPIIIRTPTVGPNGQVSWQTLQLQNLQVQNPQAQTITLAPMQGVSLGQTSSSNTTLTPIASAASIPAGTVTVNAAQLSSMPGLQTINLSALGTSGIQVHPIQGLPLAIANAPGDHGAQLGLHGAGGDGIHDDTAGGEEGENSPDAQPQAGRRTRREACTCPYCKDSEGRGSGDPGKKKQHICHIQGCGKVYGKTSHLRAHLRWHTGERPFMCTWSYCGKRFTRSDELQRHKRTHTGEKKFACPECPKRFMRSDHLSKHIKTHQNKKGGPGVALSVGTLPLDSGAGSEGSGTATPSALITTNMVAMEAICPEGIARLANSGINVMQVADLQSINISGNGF
X-box-binding protein 1 (Homo sapiens), sequence (P17861 whole entry, looked up): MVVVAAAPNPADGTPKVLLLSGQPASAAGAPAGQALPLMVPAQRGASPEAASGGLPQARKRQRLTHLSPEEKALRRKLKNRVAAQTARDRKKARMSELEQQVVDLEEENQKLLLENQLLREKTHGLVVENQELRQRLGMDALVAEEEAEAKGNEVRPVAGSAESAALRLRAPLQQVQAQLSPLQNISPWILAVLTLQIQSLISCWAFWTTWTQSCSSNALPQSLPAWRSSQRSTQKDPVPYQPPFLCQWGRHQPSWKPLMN
Nuclear receptor subfamily 1 group I member 3 (Homo sapiens), sequence (Q14994 whole entry, looked up, the tested form may be a part): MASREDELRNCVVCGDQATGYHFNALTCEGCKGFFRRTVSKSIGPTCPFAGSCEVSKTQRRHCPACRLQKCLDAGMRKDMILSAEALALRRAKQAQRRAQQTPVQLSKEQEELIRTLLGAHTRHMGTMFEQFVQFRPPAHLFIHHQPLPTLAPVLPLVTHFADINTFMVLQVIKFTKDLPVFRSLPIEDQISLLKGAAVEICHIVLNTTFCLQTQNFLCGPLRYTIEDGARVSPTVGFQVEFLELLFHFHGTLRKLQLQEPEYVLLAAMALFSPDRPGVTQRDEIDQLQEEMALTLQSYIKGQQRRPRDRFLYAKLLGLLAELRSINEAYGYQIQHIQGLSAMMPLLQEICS

As for `C=C(C)C(=O)OCC(O)COc1ccc(C(C)(C)c2ccc(OCC(O)COC(=O)C(=C)C)cc2)cc1` (stereo not given), the outcome in assay [1], in [4], in [5], in assay [7], in assay [9] and in [10] was inactive. Also, the compound was called inactive in assay [11], in assay [13] and in assay [14]. Besides, the concentration at half-maximal activity (AC50) was 2.17 µM (active) in assay [2]; 14.7 µM (active) in [3]; 51 µM (active) in assay [6]; 28.3 µM (active) in [8]; 26.3 µM (active) in assay [12].

`CCCC(CC)c1ccccc1` (stereo not given): the result in [1], in assay [15], in [8], in assay [9], in assay [10] and in assay [11] was inactive. Besides, the outcome in assay [16], in assay [17], in [12] and in [13] was inactive. The AC50 in [2] is 36.2 µM (active); in [5], 180 µM (active); in [6] it was 164 µM (active); in [18] it was 55.3 µM (active).

With `O=C(Cl)c1ccc(C(=O)Cl)cc1`, the result in [1], in [2], in [4], in assay [15], in assay [5] and in assay [6] was inactive. Also, the compound was classed as inactive in assay [7], in assay [8], in [9], in assay [10], in assay [18] and in assay [12]. In addition, the compound was classed as inactive in assay [13] and in assay [14].

Consider `CCNc1nc(NC(C)(C)C)nc(OC)n1`, for which the outcome in assay [1], in assay [15], in [5], in assay [6], in [8] and in assay [9] was inactive. For the same compound, the call in assay [10], in assay [18], in [12], in [13] and in [14] was inactive. In addition, the results for the AC50 in assay [2] and in assay [16] were 10.3 µM (active) and 19.3 µM (active), respectively.

As for `O=C1c2ccccc2C(=O)c2cc(S(=O)(=O)O)ccc21`, the result in assay [1], in assay [2], in [3], in [4], in [15] and in assay [5] was inactive. The compound was called inactive in assay [6], in [7], in assay [8], in assay [9], in [10] and in assay [11]. In addition, the result in [16], in assay [12] and in assay [13] was inactive.

What is called AC50 is the midpoint of the concentration-response curve, whichever way the signal moves.

The values are drawn from PubChem BioAssay (EPA / NIEHS).
